The list is not random: actives were taken first. Their share in the collection is about 3.5%.
GPR151 activ: activators of human GPR151 | activation, % at 11.2 µM | Q8TDV0 | AID 1508602 | PathHunter beta-arrestin GPR151 cells, luminescence | 650,000 compounds, 1% hits; in the data active = activation above about 4.9%;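 note: 0% = median of compound wells and 100% = cells with positive control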
Target sequence (Q8TDV0 whole entry, looked up): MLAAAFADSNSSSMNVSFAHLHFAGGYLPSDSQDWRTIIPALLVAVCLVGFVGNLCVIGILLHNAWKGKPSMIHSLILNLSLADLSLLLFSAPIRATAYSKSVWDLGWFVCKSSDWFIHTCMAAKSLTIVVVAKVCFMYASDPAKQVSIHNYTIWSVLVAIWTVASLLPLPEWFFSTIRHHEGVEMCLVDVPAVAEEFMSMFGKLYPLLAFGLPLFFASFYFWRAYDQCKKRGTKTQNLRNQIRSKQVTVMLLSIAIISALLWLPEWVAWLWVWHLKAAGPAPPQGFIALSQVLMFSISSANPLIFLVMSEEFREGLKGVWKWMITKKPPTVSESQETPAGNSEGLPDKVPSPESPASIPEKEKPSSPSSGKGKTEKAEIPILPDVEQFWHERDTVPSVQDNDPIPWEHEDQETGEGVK
FBW7 activator: activators of human E3 ligase FBW7 | 650,000 compounds, 0.13% hits | normalized activity (activation), % at 26.1 µM | AlphaScreen FBW7–phospho-cyclin E peptide binding, activator screen | AID 1259310 | Q969H0; in the data active = normalized activity above about 1.9%;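 note: purified mutant Fbw7 with reduced substrate affinity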
TEAD-YAP inh: TEAD-YAP interaction inhibition; HEK-TIYL cells, TEAD-Gal4/YAP UAS-luciferase luminescence; 640,000 compounds, 1.4% hits; inhibition, % at 9.12 µM; in the data active = inhibition above about 32%;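 note: 0% = median of test compound wells and 100% = reference inhibitor wells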
MITF primary: human MITF inhibition, primary screen; AID 1259374; inhibition, % at 2.6 µM; 650,000 compounds, 0.91% hits; AlphaScreen MITF homodimerization, bead proximity signal; O75030; in the data active = inhibition above about 50%;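 note: 0% = vehicle wells with protein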
MITF inh conf: human MITF inhibition, confirmation; shares compounds with MITF primary; AlphaScreen MITF homodimerization, biotin/His-MITF beads; inhibition, % at 2.6 µM; 4,700 compounds, 16% hits; AID 1259372;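 active = inhibition above a cutoff derived from the DMSO control wells, cut at about 28% in these data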;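 note: 0% = MITF dimer wells with DMSO only; inhibitors lower the bead chemiluminescence by keeping MITF from dimerizing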
AlphaScreen DR: counter-screen: compounds optically interfering with AlphaScreen; shares compounds with MITF primary; AlphaScreen optical interference counterscreen, cell-free; IC50, µM; 480 compounds, 6% hits; AID 1259373; call rule not given here
AlphaScreen intf2: optically interferes with AlphaScreen signal | LysRS AlphaScreen counterscreen, signal interference, triplicate | inhibition, % at 2.6 µM | AID 1259376 | shares compounds with MITF primary | 4,700 compounds, 7.6% hits;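 active = inhibition above a cutoff derived from the DMSO control wells, cut at about 30% in these data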
* = called active by the depositor; i = inactive; x = no result given; ! = repeats disagree.

SMILES	GPR151 activ	FBW7 activator	TEAD-YAP inh	MITF primary	MITF inh conf	AlphaScreen intf2	others
O=[N+]([O-])c1ccccc1S(=O)(=O)N1CCN(Cc2ccccc2C(F)(F)F)CC1	-1	0	6	61*	8	12
COc1ccc(C(=O)Cn2ccsc2=N)cc1	-2	0	-52	-5	x	x
CC(=O)c1ccc(NC(=O)CSc2nnc3[nH]c(=O)c(C)c(C)n23)cc1	-1	0	6	56*	13	8
CSc1nc2ccc3nc(NC(=O)c4ccc(Oc5ccccc5)cc4)sc3c2s1	1	0	-10	2	x	x
COC(=O)C1=CN(C(C)C)C=C(C(=O)OC)C1c1ccccc1Br	-1	2	-9	3	x	x
CC1CCCC(N2CCN(Cc3ccccn3)CC2)C1 (centres undefined)	-1	0	-5	72*	5	16
CN(c1ccc(C(=O)NCc2ccccn2)cc1)S(=O)(=O)c1ccc(Cl)cc1	1	0	13	58*	-14	-3
COc1cc(C(=O)Nc2sc3c(c2C(N)=O)CCCCC3)cc(OC)c1OC	-1	0	-2	-8	x	x
Cc1cccc(-n2c(C)cc(/C=N/NC(=O)CN3CCOCC3)c2C)c1	-1	0	-5	0	x	x
CCOC(=O)c1c(NC(=O)c2nn(C)cc2Cl)sc2c1CCCC2	-1	0	7	93*	3	-2
Cc1ccc(C(C)C)cc1OCCNC(C)C	-2	1	6	89*	1	4
CCc1ccc(N(CC(=O)OC)S(C)(=O)=O)cc1	1	1	4	14	x	x
N#Cc1ccc(OCC(O)CN2CCN(CCOc3ccccc3)CC2)cc1 (centres undefined)	-1	0	-3	81*	2	9
CC1(C)CC(NC(=O)c2ccc(OC3CCN(CCc4ccccc4)CC3)cc2)CCO1 (centres undefined)	4	0	1	0	x	x
COc1cc(CN2CCN(Cc3cccc(Cl)c3)CC2)c([N+](=O)[O-])cc1OC	1	0	-6	57*	20	24
CC(C)CC(NC(=O)CN(C)C)c1nnc2n1CCN(C(=O)CCc1cccs1)CC2 (centres undefined)	-1	0	-1	-3	x	x
Cc1ccc(OCCN2CCN(C)CC2)c([N+](=O)[O-])c1	2	0	-10	76*	-9	0
CCn1c2ccccc2c2cc(CN3CCN(Cc4cc(OC)c(OC)c(OC)c4)CC3)ccc21	-1	1	1	61*	1	2
COc1ccc(/C=N/NC(=O)c2ccccc2O)cc1Cn1cc([N+](=O)[O-])cn1	-1	0	-8	0	x	x
CC(C)N(CCNc1nc(NC2CCN(Cc3ccccc3)CC2)nc2c1ncn2C1CCCCC1)C(C)C	-2	0	5	58*	-1	11
COc1ccc(CCNC(N)=S)cc1OC	0	0	-6	63*	6	-1
O=C(Nc1c2c(nn1-c1ccc([N+](=O)[O-])cc1)CS(=O)(=O)C2)c1c(F)cccc1F	1	0	-9	-4	x	x
CCc1nnc(SCC(=O)Nc2cc(Cl)cc(Cl)c2)n1N	1	0	7	-14	x	x
COCCCNCCOc1c(C)cccc1C(C)(C)C	-1	0	-14	81*	13	10
O=C(NCc1ccccc1Cl)c1ccc([N+](=O)[O-])cc1Cl	-1	0	14	4	x	x
SMILES	GPR151 activ	FBW7 activator	TEAD-YAP inh	MITF primary	MITF inh conf	AlphaScreen intf2	others
CC1(C)CC(=O)C2=C(C1)Nc1ccc3ncccc3c1C2c1cccc(Cl)c1Cl (centres undefined)	2	0	3	2	x	x
O=C(CN1CCN(C(=O)c2cnccn2)CC1)c1cccs1	-1	0	-2	53*	4	16
O=C1CCCC2=C1C(c1ccc([N+](=O)[O-])o1)C1=C(CCCC1=O)O2	0	0	-7	67*	62*	8	AlphaScreen DR=>7.1
COc1ccc(CN2CCN(Cc3ccc4c(c3)OCO4)CC2)cc1C	1	0	3	38	x	x
COc1cc2c(cc1OC)CN(C(=S)NCc1ccc3c(c1)OCO3)CC2	3	0	5	3	x	x
COCCCNc1ccc([N+](=O)[O-])cc1C(=O)Nc1cccc(C)n1	-1	0	0	52*	8	10

Source: PubChem BioAssay (The Scripps Research Institute Molecular Screening Center)
